Here are results for nine molecules from PubChem BioAssay (Tox21).

Unmarked numbers belong to inactive results. Results filed as inconclusive are left out. The source made the active and inactive calls. Unless noted, calls come from the whole dose curve.

Experiment [1] can be described thus: Nuclear factor erythroid 2-related factor 2/antioxidant responsive element (Nrf2/ARE) small molecule agonists: qHTS cell viability counter screen in human keratinocytes (AID 1919968; active = well fitted curve in the direction sought with a large enough effect in the repeat runs; an effect the other way counts as inactive or inconclusive; note: nearly all actives have a fitted effect of over 55% in size). The method, boiled down:
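KeratinoSens cells (HaCaT keratinocytes stably carrying an ARE-luciferase reporter) were seeded at 1,500 cells/well and rested 5 h at 37 C/5% CO2. They were then exposed to compounds in DMSO for 23 h. Viability was read by CellTiter-Fluor fluorescence after 1 h.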

For experiment [2], the target named is Gonadotropin-releasing hormone receptor (Homo sapiens) (UniProt P30968). The experiment in a line: Human gonadotropin-releasing hormone receptor (GnRHR) small molecule agonists, calcium flux assay in GnRHR-HEK293 cells (AID 1920063). Note: nearly all actives have a fitted effect of over 35% in size. The method, boiled down:
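HEK293 cells stably expressing human GnRHR were plated 18 h at 37 °C, loaded with calcium dye 1 h at 37 °C, then given compound in agonist mode; fluorescence (Ex/Em 480/540) read kinetically for 3 min at 1 s intervals.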

Experiment [3] deals with KiSS-1 receptor (Homo sapiens) (UniProt Q969F8). Put plainly: Human kisspeptin (KISS1R) small molecule agonists, calcium flux assay in KISS1R-HEK293 cells (AID 1920064; active = well fitted curve in the direction sought with a large enough effect in the repeat runs; an effect the other way counts as inactive or inconclusive). The method, boiled down:
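HEK293 cells stably expressing human KISS1R were plated 18 h at 37 °C, loaded with calcium dye for 1 h at 37 °C, then given compound by pin tool. Fluorescence (Ex/Em 480/540) was read kinetically for 3 min.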

Experiment [4] is described as follows: G protein-coupled receptor (GPCR) small molecule agonists, calcium flux assay: HEK293 wild type cell line counter screen (AID 1920065). The method, boiled down:
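Cells were plated and cultured 18 h at 37 C/5% CO2, then loaded with calcium dye for 1 h at 37 C. Compounds in DMSO were pin-transferred in agonist mode, and fluorescence (Ex/Em 480/540) was read kinetically for 3 min at 1 s intervals.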

The nature of experiment [5]: p53 small molecule agonists, cell-based qHTS assay with human liver microsomes: qHTS cell viability counter screen (AID 1963579). Note: nearly all actives have a fitted effect of over 45% in size. Summed up: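 Cytotoxicity counter screen: p53RE-bla, 4,000 cells/well; 5 h settle, 37 C/5% CO2; cpd + HLM 0.5 mg/mL + NADPH 0.5 mg/mL (final); 16 h, 37 C; CellTiter-Glo, 30 min RT, luminescence.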
The nature of experiment [6]: p53 small molecule agonists, cell-based qHTS assay with rat liver microsomes: qHTS cell viability counter screen (AID 1963580). Note: nearly all actives have a fitted effect of over 45% in size. The method, boiled down:
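In HCT-116 cells carrying a p53 response element-bla reporter, compounds were metabolically activated in situ by rat liver microsomes with NADPH over 16 h. Cell ATP content then served as the cytotoxicity measure.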

A short description of experiment [7]: p53 small molecule agonists, cell-based qHTS assay: qHTS cell viability counter screen (AID 1963581). Note: nearly all actives have a fitted effect of over 45% in size. Summed up: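 p53RE-bla HCT-116 cells were exposed to compounds for 16 h at 37 C; after the beta-lactamase FRET read in the same wells, CellTiter-Glo was added and luminescence (intracellular ATP) read after 30 min at room temperature.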
In experiment [8] the target is 5-hydroxytryptamine receptor 2A (Homo sapiens) (UniProt P28223). Put plainly: 5-hydroxytryptamine receptor 2A (HTR2A) small molecule antagonists, cell-based qHTS assay (AID 1963586). Note: nearly all actives have a fitted effect of over 45% in size. The method, boiled down: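 Antagonist-mode intracellular calcium assay: DOI (4 nM) added after 5 min compound pre-incubation at room temperature to dye-loaded HTR2A-CHO cells. Fluorescence followed for 3 min, sampled every second.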

Experiment [9] has the same target. The experiment in a line: 5-hydroxytryptamine receptor 2A (HTR2A) small molecule agonists, cell-based qHTS assay (AID 1963587). Note: nearly all actives have a fitted effect of over 30% in size. The method, boiled down:
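HTR2A-CHO cells, plated 18 h at 37 C/5% CO2, dye-loaded 1 h at 37 C; compounds in DMSO added by pin tool (agonist mode). Intracellular calcium flux read as kinetic fluorescence on FDSS over 2 min at 1 s intervals.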

The target in experiment [10] is Muscarinic acetylcholine receptor M1 (Homo sapiens) (UniProt P11229). Put plainly: Cholinergic receptor muscarinic 1 (CHRM1) small molecule antagonists, cell-based qHTS assay (AID 1963588). Note: nearly all actives have a fitted effect of over 40% in size. Summed up: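 CHRM1-CHO calcium-flux assay, antagonist mode. Cells were seeded 18 h, dye-loaded 1 h at 37 C and given compound for 5 min at RT, then acetylcholine was added at 50nM. FDSS fluorescence was read 3 min; 15 concentrations, three runs.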

The target is the same in experiment [11]. Put plainly: Cholinergic receptor muscarinic 1 (CHRM1) small molecule agonists, cell-based qHTS assay (AID 1963589). Note: nearly all actives have a fitted effect of over 35% in size. The method, boiled down:
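CHO cells stably expressing human CHRM1, seeded 18 h at 37 C/5% CO2, dye-loaded 1 h at 37 C, then given compound in agonist mode; intracellular calcium fluorescence read kinetically at 1 s intervals. Fifteen concentrations, three independent runs.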

The target in experiment [12] is Beta-2 adrenergic receptor (Homo sapiens) (UniProt P07550). The experiment in a line: Adrenergic beta2 receptor (ADRB2) small molecule antagonists, cell-based qHTS assay (AID 1963592). Note: series mostly up to about 92 µM; nearly all actives have a fitted effect of over 50% in size. Summed up: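 Cells (CHO, stable ADRB2 overexpression) incubated 18-20hr at 37C; compounds added from DMSO; agonist mix (1nM isoproterenol, 100uM IBMX, 25uM Ro-20-1724) added; 0.5hr RT; d2-cAMP and anti-cAMP-cryptate added; 1hr RT; 665/615 nm read.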

In experiment [13] the target is D(2) dopamine receptor (Homo sapiens) (UniProt P14416). Put plainly: Dopamine D2 receptor (DRD2) small molecule agonists, cell-based qHTS assay (AID 1963594). Note: nearly all actives have a fitted effect of over 35% in size. The method, boiled down:
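HEK293 cells stably expressing DRD2 were cultured 24 h at 37 C, then given Ro20-1724 (0.1 mM final) and compounds for 10 min at room temperature. NKH477 (200nM) was then added for 30 min. cAMP was read by HTRF.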

Experiment [14] has the same target. The experiment in a line: Dopamine D2 receptor (DRD2) small molecule antagonists, cell-based qHTS assay (AID 1963595; active = well fitted inhibition curve with a large enough effect in the signal ratio in the repeat runs, with a control signal flat; the % refers to the signal ratio; note: potency is the fitted concentration of half-maximal effect). The method, boiled down:
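Antagonist mode in DRD2-HEK293 cells: after compound addition with 0.1 mM Ro20-1724, cells received quinpirole (12 nM) and NKH477 (200 nM) for 30 min at room temperature; HTRF cAMP read after 1 h detection.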

The nature of experiment [15]: cAMP Responsive Elements (CRE) small molecule agonists, cell-based qHTS assay (AID 1963590). The method, boiled down: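 CRE-bla HEK 293T cells in DMEM with 10% dialyzed FBS, NEAA, pyruvate and 25 mM HEPES were plated 18 h at 37 C/5% CO2, then exposed to compounds in DMSO for 3 h before LiveBLAzer B/G FRET substrate addition.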
Experiment [16] can be described thus: cAMP Responsive Elements (CRE) small molecule antagonists, cell-based qHTS assay (AID 1963591; active = well fitted inhibition curve with a large enough effect in the signal ratio in the repeat runs, not every such curve was filed as active; the % refers to the signal ratio). The method, boiled down: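 CRE-bla HEK293T cells were plated 18 h at 37 °C/5% CO2, pinned with compound in DMSO, then stimulated with NKH477 at 0.25 uM final for 3 h. LiveBLAzer B/G FRET substrate was added and plates incubated 2 h at room temperature.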
The target of experiment [17] is Beta-2 adrenergic receptor (Homo sapiens) (UniProt P07550). Put plainly: Adrenergic beta2 receptor (ADRB2) small molecule agonists, cell-based qHTS assay (AID 1963593).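 Note: CHO cells stably overexpressing human ADRB2.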 The method, boiled down:
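CHO cells stably over-expressing ADRB2 were plated overnight at 37C, then dosed with compounds plus a stimulation mix containing 100uM IBMX and 25uM Ro-20-1724 for 0.5hr at room temperature. cAMP was measured by HTRF competition, 1hr.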

Gonadotropin-releasing hormone receptor (Homo sapiens), sequence (P30968 whole entry, looked up): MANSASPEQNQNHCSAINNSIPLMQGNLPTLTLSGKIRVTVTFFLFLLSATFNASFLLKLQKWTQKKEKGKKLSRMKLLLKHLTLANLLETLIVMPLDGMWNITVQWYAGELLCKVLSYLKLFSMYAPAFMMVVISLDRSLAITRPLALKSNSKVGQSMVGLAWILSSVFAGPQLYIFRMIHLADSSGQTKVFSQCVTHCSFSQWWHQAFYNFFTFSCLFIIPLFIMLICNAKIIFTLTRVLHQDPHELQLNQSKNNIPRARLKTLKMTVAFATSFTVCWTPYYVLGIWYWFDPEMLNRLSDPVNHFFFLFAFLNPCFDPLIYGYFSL
D(2) dopamine receptor (Homo sapiens), sequence (P14416 whole entry, looked up): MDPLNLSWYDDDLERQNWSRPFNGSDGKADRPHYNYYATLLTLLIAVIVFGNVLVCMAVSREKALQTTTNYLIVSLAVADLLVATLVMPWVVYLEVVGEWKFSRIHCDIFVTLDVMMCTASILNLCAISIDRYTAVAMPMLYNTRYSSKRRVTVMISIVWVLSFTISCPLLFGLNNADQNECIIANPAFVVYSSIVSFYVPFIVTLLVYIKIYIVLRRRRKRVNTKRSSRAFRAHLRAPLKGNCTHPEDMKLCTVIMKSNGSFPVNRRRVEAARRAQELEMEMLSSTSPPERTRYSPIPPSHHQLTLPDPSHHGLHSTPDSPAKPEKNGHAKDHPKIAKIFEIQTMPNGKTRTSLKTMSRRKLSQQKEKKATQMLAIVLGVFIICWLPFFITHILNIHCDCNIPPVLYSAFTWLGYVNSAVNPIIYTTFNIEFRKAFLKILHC
Beta-2 adrenergic receptor (Homo sapiens), sequence (P07550 whole entry, looked up): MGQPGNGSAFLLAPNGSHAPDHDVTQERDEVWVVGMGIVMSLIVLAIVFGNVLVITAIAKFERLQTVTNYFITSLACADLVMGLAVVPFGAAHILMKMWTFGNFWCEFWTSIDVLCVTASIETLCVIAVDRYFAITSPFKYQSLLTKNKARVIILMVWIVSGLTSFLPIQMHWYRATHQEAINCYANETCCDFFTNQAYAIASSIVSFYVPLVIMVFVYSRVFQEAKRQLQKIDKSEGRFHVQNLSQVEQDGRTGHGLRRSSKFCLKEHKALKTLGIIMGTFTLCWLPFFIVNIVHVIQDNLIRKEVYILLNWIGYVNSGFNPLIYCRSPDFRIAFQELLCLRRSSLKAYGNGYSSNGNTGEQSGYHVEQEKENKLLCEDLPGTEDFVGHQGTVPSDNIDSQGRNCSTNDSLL
5-hydroxytryptamine receptor 2A (Homo sapiens), sequence (P28223 whole entry, looked up): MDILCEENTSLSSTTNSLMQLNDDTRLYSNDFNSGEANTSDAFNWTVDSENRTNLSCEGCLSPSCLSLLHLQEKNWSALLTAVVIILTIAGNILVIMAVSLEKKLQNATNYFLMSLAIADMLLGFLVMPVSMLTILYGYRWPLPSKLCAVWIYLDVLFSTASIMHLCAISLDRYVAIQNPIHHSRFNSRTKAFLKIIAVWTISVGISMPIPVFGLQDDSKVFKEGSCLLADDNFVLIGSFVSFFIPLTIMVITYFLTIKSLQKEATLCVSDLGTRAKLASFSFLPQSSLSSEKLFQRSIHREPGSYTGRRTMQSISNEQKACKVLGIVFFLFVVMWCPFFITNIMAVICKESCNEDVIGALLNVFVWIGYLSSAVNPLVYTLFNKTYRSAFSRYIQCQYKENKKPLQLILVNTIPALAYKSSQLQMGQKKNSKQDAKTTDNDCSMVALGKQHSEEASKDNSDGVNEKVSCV
Muscarinic acetylcholine receptor M1 (Homo sapiens), sequence (P11229 whole entry, looked up): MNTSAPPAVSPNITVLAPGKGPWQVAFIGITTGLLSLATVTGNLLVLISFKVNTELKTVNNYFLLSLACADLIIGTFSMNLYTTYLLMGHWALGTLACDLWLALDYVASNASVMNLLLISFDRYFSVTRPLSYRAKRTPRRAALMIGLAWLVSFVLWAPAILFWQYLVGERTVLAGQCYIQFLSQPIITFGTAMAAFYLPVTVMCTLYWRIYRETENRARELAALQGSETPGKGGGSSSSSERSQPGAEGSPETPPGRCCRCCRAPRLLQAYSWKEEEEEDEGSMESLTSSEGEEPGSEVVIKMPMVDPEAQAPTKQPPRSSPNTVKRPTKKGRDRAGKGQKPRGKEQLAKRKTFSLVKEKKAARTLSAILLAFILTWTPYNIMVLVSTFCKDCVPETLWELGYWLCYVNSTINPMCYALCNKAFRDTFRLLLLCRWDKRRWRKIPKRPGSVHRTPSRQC
KiSS-1 receptor (Homo sapiens), sequence (Q969F8 whole entry, looked up): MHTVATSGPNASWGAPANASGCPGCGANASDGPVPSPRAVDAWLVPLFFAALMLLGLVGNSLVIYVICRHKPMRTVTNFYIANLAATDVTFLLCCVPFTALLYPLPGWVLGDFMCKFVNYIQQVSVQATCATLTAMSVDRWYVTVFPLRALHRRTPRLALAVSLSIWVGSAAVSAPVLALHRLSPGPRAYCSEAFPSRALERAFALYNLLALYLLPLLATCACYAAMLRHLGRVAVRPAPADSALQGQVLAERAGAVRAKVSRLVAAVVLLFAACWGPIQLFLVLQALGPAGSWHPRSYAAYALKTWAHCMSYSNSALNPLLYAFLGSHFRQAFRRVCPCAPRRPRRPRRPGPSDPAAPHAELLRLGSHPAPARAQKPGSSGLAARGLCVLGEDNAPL

On to `Nc1nc(Cl)cc(Cl)n1`, for which the Potency result in experiment [1], in experiment [2], in experiment [3], in experiment [4], in experiment [5] and in experiment [6] was “inactive” throughout. In addition, the Potency result in experiment [7], in experiment [8], in experiment [9], in [10], in experiment [11] and in [12] was “inactive” each time. Besides, the Potency entry in experiment [13] and in experiment [14] was “inactive” in each case.
In the case of `CN1CCC(=C2c3ccccc3CCc3cccnc32)CC1`, the Potency entry in experiment [1], in experiment [2], in experiment [3], in experiment [4], in [5] and in experiment [6] was “inactive” in each case. Further, the Potency result in experiment [7], in experiment [9], in [11], in experiment [15], in experiment [16] and in experiment [12] was “inactive” in each case. In addition, in experiment [13], the Potency entry is “inactive”. In addition, in [14], the Potency was 29.8 µM (active).
Turning to `NC(=O)c1cc[n+](CC2=C(C(=O)[O-])N3C(=O)[C@@H](NC(=O)Cc4cccs4)[C@H]3SC2)cc1`, the Potency entry in experiment [1], in experiment [2], in experiment [3], in [4], in experiment [5] and in [6] was “inactive” in each case. Further, the Potency entry in experiment [7], in experiment [8], in experiment [9], in experiment [11], in experiment [16] and in experiment [14] was “inactive” throughout.
As to `Cc1ccc(-c2ncc(Cl)cc2-c2ccc(S(C)(=O)=O)cc2)cn1`, the Potency entry in experiment [1], in experiment [2], in experiment [3], in experiment [4], in [5] and in [6] was “inactive” in each case. The Potency result in experiment [7], in [8], in experiment [10], in experiment [11], in [12] and in [13] was “inactive” in each case.
As to `CN(C)CCOCCO`, the Potency entry in [1], in experiment [2], in experiment [3], in [4], in [5] and in experiment [6] was “inactive” in each case. The Potency result in [7], in experiment [8], in experiment [10], in experiment [11], in experiment [15] and in experiment [12] was “inactive” throughout. The Potency entry in experiment [14] was “inactive”.
Take `O=C1CCCCCO1`: the Potency result in [1], in experiment [2], in [3], in [4], in experiment [5] and in [6] was “inactive” throughout. In addition, the Potency entry in experiment [9], in experiment [10], in [11], in [15], in experiment [16] and in experiment [12] was “inactive” in each case. For the same molecule, the Potency entry in experiment [13] and in experiment [14] was “inactive” in each case.
On to `OCCCCCCCCCCCCBr`, for which the Potency result in experiment [1], in experiment [2], in experiment [3], in [4], in experiment [5] and in experiment [6] was “inactive” each time. Also, the Potency entry in experiment [8], in [9], in [10], in [11], in [16] and in [12] was “inactive” in each case. Moreover, the Potency entry in [13] and in [14] was “inactive” throughout.
Take `CC(C)C1CCC(C(=O)N[C@H](Cc2ccccc2)C(=O)O)CC1` (stereo not given in full): the Potency entry in experiment [1], in [2], in [3], in [4], in experiment [5] and in experiment [6] was “inactive” each time. For the same molecule, the Potency entry in experiment [7], in [15], in experiment [16], in experiment [17], in [13] and in [14] was “inactive” each time.
As to `NNC(=O)OCc1ccccc1`, the Potency entry in experiment [1], in experiment [2], in experiment [3], in [4], in experiment [5] and in experiment [6] was “inactive” throughout. Moreover, the Potency result in experiment [7], in experiment [8], in experiment [9], in experiment [11], in [15] and in [16] was “inactive” throughout. For the same molecule, the Potency entry in experiment [12], in experiment [13] and in [14] was “inactive” throughout.
